Screening data (PubChem BioAssay)
Hits are enriched below; roughly 2.3% of the tested compounds scored in any of these assays.
IDE inh = inhibits human insulin-degrading enzyme in HEK cells. P14735. FAbetaB cleavage, fluorescence polarization. inhibition, % at 5.59 µM. actives 0.41% (n = 320,000). AID 434962;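 active means percent inhibition above the average of all tested compounds plus 3 SD, set per screening campaign, cut at about 16% in these data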;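 further: IDE supplied by intact live HEK cells; FP after avidin binding of uncleaved biotin substrate so inhibition keeps polarization high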
Rpn11 block = blocks the human proteasome subunit Rpn11; O00487; human 26S proteasome, Ub4-pepOG fluorescence polarization; 20S core pre-blocked with epoxomicin; inhibition, % at 20 µM; actives 0.59% (n = 360,000); AID 588493;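 active means inhibition at 20 µM, scaled to each plate's controls, above about 33%, limit read from the data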
Target sequence (O00487 whole entry, looked up): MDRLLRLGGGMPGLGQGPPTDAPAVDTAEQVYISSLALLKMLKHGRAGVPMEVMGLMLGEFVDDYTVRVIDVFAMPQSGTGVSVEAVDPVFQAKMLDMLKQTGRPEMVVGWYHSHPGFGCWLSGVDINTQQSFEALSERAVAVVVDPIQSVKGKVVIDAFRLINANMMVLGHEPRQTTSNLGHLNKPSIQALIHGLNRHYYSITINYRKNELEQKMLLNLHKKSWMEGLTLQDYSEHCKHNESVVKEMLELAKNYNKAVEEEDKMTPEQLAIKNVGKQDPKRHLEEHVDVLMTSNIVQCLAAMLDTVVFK
Rin1 Abl inh = inhibitors of human Rin1-Abl protein interaction; P00519+Q13671; TR-FRET Rin1/Abl binding, biochemical; inhibition, % at 7.35 µM; actives 0.4% (n = 360,000); AID 588664; in the data active means inhibition above about 5%, passing the limit was not always enough
IDE act = IDE (human) activation, cell-based | P14735 | HEK cells, FAbeta-B cleavage, fluorescence polarization; 0% vehicle, 100% cell-free pure enzyme wells | activation, % at 5.96 µM | actives 0.073% (n = 340,000) | AID 493087;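 active means activation above the mean of all tested compounds plus 3 SD, set per screening campaign, cut at about 17% in these data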
Calb FLC = affects C. albicans growth with fluconazole | C. albicans CaCi-2 (fluconazole-resistant clinical isolate) + fluconazole, Alamar Blue growth, 48 h | growth inhibition, % (test concentration not listed) | actives 0.57% (n = 300,000) | AID 1979;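 active means growth inhibition above about 58% in most replicates, limit read from the data, passing the limit was not always enough; inconclusive means exactly half the replicates above a set limit; inactive means most replicates below a set limit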;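 further: all wells also contain fluconazole at 8 µg/ml as a sub-toxic cotreatment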
TPT1 inhibitor = C. albicans TPT1 enzyme inhibition. recombinant caTPT1, FP RNA substrate dephosphorylation. actives 0.81% (n = 300,000). inhibition, % at 5 µM. AID 1962;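 active means inhibition above the mean of all tested compounds plus 3 SD, set per screening campaign, cut at about 24% in these data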
IDE cell inh cf = cellular human IDE inhibition, confirmation | shares compounds with IDE inh | HEK cells, FAbetaB cleavage, fluorescence polarization | inhibition, % at 5.59 µM | actives 51% (n = 1,200);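 active means mean inhibition across triplicate wells above the cutoff set by the earlier primary insulin-degrading enzyme screen, cut at about 16% in these data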
HEK cytotox = counter-screen for IDE inhibitors: cytotoxicity in HEK cells | inhibition, % at 5.59 µM | shares compounds with IDE inh | HEK293 cytotoxicity, ATP luminescence | actives 28% (n = 1,200) | AID 449730; in the data active means inhibition above about 22%
Numbers stand for hits.

Results for Cc1ccc(NC(=O)c2sc3nc(C)cc(C)c3c2N)cc1 ?
IDE inh: 21.4; Rpn11 block: inactive; Rin1 Abl inh: inactive; IDE act: inactive; Calb FLC: inactive; TPT1 inhibitor: inactive; IDE cell inh cf: inactive; HEK cytotox: inactive

Results for COc1ccc(-n2ncc(C(C)NS(=O)(=O)c3cc(C)sc3C)c2C)cc1 (stereo not drawn) ?
Rpn11 block: inactive; Rin1 Abl inh: inactive

What do the screens show for `Cc1cc(C)c2nc(/N=C(\N)NC(=O)c3ccccc3)nc(C)c2c1`?
IDE inh: 16.8; Rpn11 block: inactive; Rin1 Abl inh: inactive; IDE act: inactive; Calb FLC: inactive; TPT1 inhibitor: inactive; IDE cell inh cf: inactive; HEK cytotox: inactive

How did COc1cc(NC(=O)CCCn2c(=S)[nH]c3ccccc3c2=O)cc(OC)c1OC do in these assays?
IDE inh: inactive; Rpn11 block: inactive; Rin1 Abl inh: inactive; IDE act: inactive; Calb FLC: inactive; TPT1 inhibitor: inactive

How did Cn1nc(N)c2c(-c3ccc(Cl)cc3)c(C#N)c(N)nc21 do in these assays?
IDE inh: 16; Rpn11 block: inactive; Rin1 Abl inh: inactive; IDE act: inactive; Calb FLC: inactive; TPT1 inhibitor: inactive; IDE cell inh cf: inactive; HEK cytotox: inactive

What do the screens show for `Nc1ccc2nc3c(=O)n(CCc4ccccc4)c(=O)[nH]c3nc2c1`?
IDE inh: 32.5; Rpn11 block: inactive; Rin1 Abl inh: inactive; Calb FLC: inactive; TPT1 inhibitor: inactive; IDE cell inh cf: 63.2; HEK cytotox: inactive

What do the screens show for `Cc1ccc2[nH]c3c(NCc4ccco4)ncnc3c2c1`?
IDE inh: 65; Rpn11 block: inactive; Rin1 Abl inh: inactive; IDE act: inactive; Calb FLC: inactive; TPT1 inhibitor: inactive; IDE cell inh cf: 53; HEK cytotox: 53

Results for Cc1ccc2[nH]c3c(NCCCN4CCCC4=O)ncnc3c2c1 ?
IDE inh: 18; Rpn11 block: inactive; Rin1 Abl inh: inactive; IDE act: inactive; Calb FLC: inactive; TPT1 inhibitor: inactive; IDE cell inh cf: inactive; HEK cytotox: inactive

What do the screens show for `CC(Oc1ccc2c3c(c(=O)oc2c1)CCCC3)C(=O)NCc1ccncc1` (stereo not drawn)?
IDE inh: 23.6; Rpn11 block: inactive; Rin1 Abl inh: inactive; IDE act: inactive; Calb FLC: inactive; TPT1 inhibitor: inactive; IDE cell inh cf: 17.5; HEK cytotox: inactive

How did O=C(N/N=C/c1ccccc1O)C1(O)c2ccccc2-c2ccccc21 do in these assays?
IDE inh: inactive; Rpn11 block: inactive; Rin1 Abl inh: inactive; IDE act: inactive; Calb FLC: inactive; TPT1 inhibitor: inactive

What do the screens show for `CCOC(=O)/C(=C\c1ccc([N+](=O)[O-])o1)NC(=O)c1ccccc1`?
IDE inh: inactive; Rpn11 block: inactive; Rin1 Abl inh: inactive; IDE act: inactive; Calb FLC: inactive; TPT1 inhibitor: inactive

What do the screens show for `CCOc1ccc(NC(=O)CN(C)C(=O)C(C)Oc2ccc(Cl)cc2)cc1OCC` (stereo not drawn)?
Rpn11 block: inactive; Rin1 Abl inh: inactive; IDE act: inactive

Results for Cc1[nH]c(=O)[nH]c(=S)c1C(=O)Nc1ccc(Cl)c(Cl)c1 ?
IDE inh: 25.9; Rpn11 block: inactive; Rin1 Abl inh: inactive; IDE act: inactive; Calb FLC: inactive; TPT1 inhibitor: inactive; IDE cell inh cf: inactive; HEK cytotox: inactive

How did S=C(NCC1CCCO1)N1CCN(c2nc(-c3ccc(Cl)cc3)cs2)CC1 (stereo not drawn) do in these assays?
IDE inh: 21; Rpn11 block: inactive; Rin1 Abl inh: inactive; IDE act: inactive; Calb FLC: inactive; TPT1 inhibitor: inactive; IDE cell inh cf: inactive; HEK cytotox: 54

How did CCn1c(-c2ccc(-c3ccccc3)cc2)c[nH]c1=S do in these assays?
IDE inh: 16.1; Rpn11 block: inactive; Rin1 Abl inh: inactive; IDE act: inactive; Calb FLC: inactive; TPT1 inhibitor: inactive; IDE cell inh cf: inactive; HEK cytotox: inactive
